Compounds without any hit were thinned out: in the full panel of roughly 83,000, 20% have a hit.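 Negative percent growth values reflect cell death: -40 means 40% of the cells present at the start died, and -100 means all died.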 Unmarked numbers belong to inactive results. Active and inactive are the calls of the source. How the source made its calls: active means growth percent below 10; inactive means the rest.

This experiment has as its system M14 melanoma. Kind of experiment: NCI-60 one-dose screen, 48 h (100 = growth as untreated, 0 = no growth, -100 = all killed). Particulars: 10 µM unless noted.
Take `Cc1cc(Cl)ccc1Nc1nc(C(F)(F)F)ccc1C(=O)N/N=C/c1ccc([N+](=O)[O-])cc1`: the growth is 26.9%.

With `COc1cc(N2C(=O)[C@H](O)C2c2ccc(SC)cc2)cc(OC)c1OC` (stereo partly specified), the growth was 6.4% (active).

Take `Fc1cc2c(cc1Cl)N(c1ncnc3ccc(-c4cnc5[nH]ncc5c4)cc13)CC2`: the growth is 85.5%.

In the case of `COc1ccccc1NC(=O)Cn1cc(CN2CCN(c3ccnc4cc(Cl)ccc34)CC2)nn1`, the growth is 106%.

Take `COc1cc(CNC(=O)CCCC/C=C/C(C)C)ccc1OCc1nnc(Nc2ccc([N+](=O)[O-])cc2)o1`: the growth was 66.4%.

As for `O=C(NCCCN1CCOCC1)c1cccc(N2C(=O)/C(=C/c3ccc(F)cc3)SC2=S)c1`, the growth is 93.8%.

Regarding `O=C(CSc1nnc2n1S(=O)(=O)c1ccccc1N2c1ccccc1)Nc1nc2ccc(F)cc2s1`, the growth was 96.5%.

With `N#Cc1nc(-c2ccccc2)oc1S(=O)(=O)N1CCOCC1`, the growth is 61.7%.

`CC(C)c1ccc(COCc2cc(CN3CCCC3)c(O)c3ncccc23)cc1`: the growth is -6.21% (active).

Turning to `Cc1cc(N)c2cc(NC(=O)/C=C\c3ccccc3Cl)ccc2n1`, the growth is -70.9% (active).

In the case of `COc1ccc(Cc2cc(-c3ccccc3)nn(Cc3ccccc3)c2=O)cc1OC`, the growth is 38%.

Consider `O=C1/C(=C/c2ccc(F)cc2)COc2ccc(O)cc21`, for which the growth is 88.1%.

With `CCOP(=O)(OCC)c1nc(-c2ccccc2)oc1NCc1cccnc1`, the growth was 111%.

For the compound `C/C(=C(/c1ccc(Cl)cc1)c1ccc(OCCN2CCCC2)cc1)c1ccc(Cl)cc1`, the growth is 75.8%.

With `CC(C)=CCC[C@](C)(O)[C@H]1CC[C@]2(C)[C@@H]1CC[C@@H]1[C@@]3(C)Cc4nccnc4C(C)(C)[C@@H]3CC[C@]12C`, the growth was 71.4%.

Take `CC1=Nc2cnc(Nc3ccc(OCCN4CCCC4)cc3)nc2Nc2ccccc21`: the growth was 52.6%.

The values above are taken from PubChem BioAssay (NCI).
